Experimental data from the supplement of paper PMC3484114.
± gives the standard deviation.

What follows are molecules tested on OVCAR-3-derived ovarian cancer stem-like cells (spheroids) (assay: cell growth relative to untreated control; higher = more growth (less inhibition)). Conditions: 2.29 µM; 96 h.
Summary of the method: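 After trypsin dissociation, OVCAR-3 spheroid-derived stem-like cells were placed in ultra-low attachment 96-well plates at 50,000 cells/mL in stem cell medium and preincubated for 24 h. Treatment at 2.29 uM followed for 96 h at 37°C, 5% CO2, with 4 replicate wells per compound. A 4 h TOX8 resazurin fluorescence read (ex 560/em 590 nm) gave viability, from which percent growth relative to untreated wells was derived after blank subtraction and Grubbs outlier removal.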

Structure (SMILES) | cell growth
O=C1c2cccc(NCCCNCCO)c2C(=O)c2cccc(NCCCNCCO)c21 | 57.9 ± 16%
CN1C(c2ccccc2)CC(=NO)CC1c1ccccc1 (stereo unspecified) | 99.7 ± 13%
COc1ccc(/C=C2\CCc3ccccc3C2=O)cc1OC | 95.7 ± 11%
CC1(C)NC(=O)N(CCCCCCN2C(=O)NC(C)(C)C2=O)C1=O | 85.8 ± 22%
CCN(CC)CCOc1ccccc1/C=C/c1noc2ccccc12 | 79.3 ± 18%
Oc1ccc2ccccc2c1N=Nc1cccc2ccccc12 | 82.9 ± 12%
Nc1ccn([C@@H]2O[C@H](CO)[C@@H](O)[C@@H]2O)c(=O)n1 | 76.6 ± 11%
CCC12C[N+]3([O-])CCc4c([nH]c5ccccc45)C(C(=O)OC)(c4cc5c(cc4OC)N(C)C4C(O)(C(=O)OC)C(OC(C)=O)C6(CC)C=CCN7CCC54C76)CC(C3)C1O2 (stereo unspecified) | 27.9 ± 4.2%
Cc1cc(N)c2ccccc2[n+]1CCCCCCCCCC[n+]1c(C)cc(N)c2ccccc21 | 41.9 ± 7.2%
CC(C)C1(Cl)CCC2C3(C)CCCC(C)(C(=O)O)C3CC(Cl)C2(Cl)C1Cl (stereo unspecified) | 94.6 ± 30%
O=C1c2ccccc2C(=O)C1C(c1ccc([N+](=O)[O-])cc1)C1C(=O)c2ccccc2C1=O | 83.3 ± 24%
CC(=O)c1ccc(Oc2ccc(/C(C)=N/N=C(N)N)cc2)cc1 | 32.4 ± 7.5%
Cc1ccccc1NC(=O)C(=O)C(c1cnc2ccc([N+](=O)[O-])cc2n1)[N+](=O)[O-] (stereo unspecified) | 112 ± 25%
O=C1c2ccccc2C(=O)c2sc(Nc3ccc(Cl)c(Cl)c3)nc21 | 9.6 ± 7%
Cc1[nH]c(=O)nc(N/N=C/c2ccc(Cl)cc2)c1C(=O)Nc1ccc(Cl)cc1 | 63.1 ± 11%
COc1cccc2c1C(=O)c1c(O)c3c(c(O)c1C2=O)C[C@@](O)(C(C)=O)C[C@@H]3O[C@@H]1C[C@@H](N(C)C)[C@@H](O)[C@@H](C)O1 | 26.5 ± 25%
